According to the supplement of paper PMC9446081:
± gives the standard deviation of the averaged measurements.

Each molecule was assayed against T1, MurF (UniProt P11880) (assay: relative enzymatic activity vs untreated control (fraction); higher = less inhibition). Settings: 100 µM; incubation time: 2 h at 37 C.
T1 sequence (whole entry): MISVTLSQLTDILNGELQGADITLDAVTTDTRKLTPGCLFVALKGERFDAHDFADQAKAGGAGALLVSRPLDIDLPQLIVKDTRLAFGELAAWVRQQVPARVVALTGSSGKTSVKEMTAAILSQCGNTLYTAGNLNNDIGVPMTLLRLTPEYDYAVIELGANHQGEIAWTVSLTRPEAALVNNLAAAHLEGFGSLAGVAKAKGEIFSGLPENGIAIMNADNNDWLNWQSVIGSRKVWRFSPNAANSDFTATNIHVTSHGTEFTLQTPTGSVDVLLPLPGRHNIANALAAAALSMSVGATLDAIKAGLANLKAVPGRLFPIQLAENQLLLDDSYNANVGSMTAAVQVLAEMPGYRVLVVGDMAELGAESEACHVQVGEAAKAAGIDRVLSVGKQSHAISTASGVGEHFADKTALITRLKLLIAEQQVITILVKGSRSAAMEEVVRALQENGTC
Method: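 In vitro enzymatic inhibition assays (ProFoldin kits) for 12 purified essential E. coli enzymes or complexes, each treated with 218 active antibacterial compounds at 100 µM for 2 h at 37°C. Read-outs were fluorescence or absorbance (phosphate detection, dye binding), converted to activity via standard curves and expressed relative to untreated DMSO controls.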
In the case of `Cc1cn(C2CC(N=[N+]=[N-])C(CO)O2)c(=O)[nH]c1=O` (stereo not given), the relative enzymatic activity is reported as 0.97 ± 0.2. For `CCOC(=O)OC(C)OC(=O)C1N2C(=O)C(NC(=O)C(N)c3ccccc3)C2SC1(C)C.Cl` (stereo not given), the relative enzymatic activity was 0.981 ± 0.23. With `Cn1nnnc1SCC1=C(C(=O)[O-])N2C(=O)C(NC(=O)C(O)c3ccccc3)C2SC1.[Na+]` (stereo not given) the relative enzymatic activity was 0.988 ± 0.21. `CNC1C(OC2C(OC3C(O)C(O)C(NC(=N)N)C(O)C3NC(=N)N)OC(C)C2(O)CO)OC(CO)C(O)C1O.O=S(=O)(O)O` (stereo not given) showed a relative enzymatic activity of 0.944 ± 0.15. Molecule `CON=C(C(=O)NC1C(=O)N2C(C(=O)OCOC(=O)C(C)(C)C)=C(C=Cc3scnc3C)CSC12)c1csc(N)n1` (stereo not given) has a relative enzymatic activity of 0.893 ± 0.24. With `COC1(NC(=O)C(C(=O)[O-])c2ccc(O)cc2)C(=O)N2C(C(=O)[O-])=C(CSc3nnnn3C)COC21.[Na+].[Na+]` (stereo not given) the relative enzymatic activity was 0.913 ± 0.23. Work on `Nc1c2ccccc2nc2ccccc12` yielded a relative enzymatic activity of 0.94 ± 0.25. Molecule `O=C1OC(=O)[C@H]2[C@@H]1[C@H]1CC[C@H]2O1` has a relative enzymatic activity of 0.979 ± 0.22. Molecule `CC(=O)On1cc(F)c(=O)[nH]c1=O` has a relative enzymatic activity of 0.933 ± 0.22. For `N[C@@H](C(=O)N[C@@H]1C(=O)N2C(C(=O)O)=C(Cl)CS[C@H]12)c1ccccc1`, the relative enzymatic activity was 0.954 ± 0.21. With `CC1(C)S[C@@H]2[C@H](NC(=O)[C@H](NC(=O)N3CCNC3=O)c3ccccc3)C(=O)N2[C@H]1C(=O)O` the relative enzymatic activity was 0.954 ± 0.23. For `COc1ccc(Cc2cnc(N)nc2N)cc1OC`, the relative enzymatic activity was 0.946 ± 0.2. For `CN1CCN(c2c(F)cc3c(=O)c(C(=O)O)cn4c3c2OCN4C)CC1`, the relative enzymatic activity was 1.17 ± 0.022. With `O=C(O)c1cn(C2CC2)c2cc(N3CCNCC3)c(F)cc2c1=O` the relative enzymatic activity was 0.991 ± 0.21. `COc1cc(Cc2cnc(N)nc2N)cc(OC)c1OC` gave a relative enzymatic activity of 0.569 ± 0.81.
